Only some compounds are listed: those with a hit (about 1.5% of all), similar ones and a draw of the others.
JNK3 inh = JNK3 kinase activity inhibitors, primary screen, biochemical, human, purified enzyme | actives 0.61% (n = 60,000) | Mitogen-activated protein kinase 10 (Homo sapiens), P53779 | inhibition, % at 8 µM | HTS; in the data active = inhibition above about 17%;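 note: 0% = DMSO and 100% = reference inhibitor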
ROCK2 blocker = inhibitors of human ROCK2 kinase, primary screen, biochemical, high-throughput, luminescence. purified ROCK2, Kinase-Glo ATP depletion luminescence. inhibition, % at 6 µM. actives 0.35% (n = 60,000);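 active = inhibition above the screen-wide mean inhibition plus 3 SD, cut at about 18% in these data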;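 note: plate controls were DMSO wells for no effect and Y-27632 control wells after no-enzyme background subtraction for full effect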
PLK1 kinase inh = human PLK1 kinase inhibitors, primary screen, biochemical, TR-FRET; Serine/threonine-protein kinase PLK1 (Homo sapiens), P53350; recombinant PLK1 kinase, TR-FRET peptide phosphorylation; actives 0.53% (n = 97,000); inhibition, % at 10 µM;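 active = inhibition of 50% or more in the single-concentration screen; inactive = inhibition below 50%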;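 note: 0% = DMSO max control and 100% = H-89 dihydrochloride min control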
Plk1 PBD FP = Plk1 polo box domain binding inhibitors, primary screen, biochemical, fluorescence polarization | Plk1 PBD phosphopeptide binding | inhibition, %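 (tested at about 20 µM)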 | actives 0.13% (n = 97,000) | AID 693, 2007; in the data active = inhibition above about 34%, passing the limit was not always enough
FAK inh = FAK kinase inhibitors, primary screen, biochemical | biochemical FAK kinase activity assay | AID 727, 2007 | inhibition, %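 (tested at 7 µM)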 | Focal adhesion kinase 1 (Homo sapiens), Q05397 | actives 0.84% (n = 97,000); in the data active = inhibition above about 19%;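 note: 0% = DMSO and 100% = reference compound high control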
Target sequence (Q05397 whole entry, looked up): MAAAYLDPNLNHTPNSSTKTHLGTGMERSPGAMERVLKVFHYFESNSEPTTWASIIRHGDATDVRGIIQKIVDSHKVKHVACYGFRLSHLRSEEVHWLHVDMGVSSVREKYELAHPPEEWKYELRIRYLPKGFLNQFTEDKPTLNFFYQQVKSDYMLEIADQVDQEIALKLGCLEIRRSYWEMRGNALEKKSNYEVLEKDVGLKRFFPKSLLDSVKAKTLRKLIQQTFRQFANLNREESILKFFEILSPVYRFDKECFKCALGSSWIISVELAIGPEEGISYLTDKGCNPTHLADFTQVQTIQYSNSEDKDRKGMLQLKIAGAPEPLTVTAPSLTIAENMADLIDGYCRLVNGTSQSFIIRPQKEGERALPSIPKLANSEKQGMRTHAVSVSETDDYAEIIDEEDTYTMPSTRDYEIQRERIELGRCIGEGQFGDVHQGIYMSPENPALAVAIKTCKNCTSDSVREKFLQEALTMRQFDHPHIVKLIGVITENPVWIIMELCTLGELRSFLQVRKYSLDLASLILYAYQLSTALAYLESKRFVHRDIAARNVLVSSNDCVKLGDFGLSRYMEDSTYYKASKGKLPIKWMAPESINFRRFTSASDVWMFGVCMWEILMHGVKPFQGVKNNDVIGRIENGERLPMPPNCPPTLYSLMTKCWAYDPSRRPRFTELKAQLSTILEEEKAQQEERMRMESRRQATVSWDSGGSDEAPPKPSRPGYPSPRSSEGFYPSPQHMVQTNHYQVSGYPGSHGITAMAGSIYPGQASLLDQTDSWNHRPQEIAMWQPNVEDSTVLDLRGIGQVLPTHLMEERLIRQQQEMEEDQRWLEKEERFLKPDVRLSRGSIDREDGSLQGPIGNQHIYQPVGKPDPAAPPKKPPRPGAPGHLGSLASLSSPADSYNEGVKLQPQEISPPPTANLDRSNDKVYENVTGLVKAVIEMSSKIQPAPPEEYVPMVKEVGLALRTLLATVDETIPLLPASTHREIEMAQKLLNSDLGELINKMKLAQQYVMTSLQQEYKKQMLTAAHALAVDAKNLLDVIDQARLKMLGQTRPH
PKA kinase inh = inhibitors of human PKA kinase activity, primary screen, biochemical, ATP-depletion luminescence, Kemptide substrate | cAMP-dependent protein kinase catalytic subunit alpha (Homo sapiens), P17612 | PKA Kemptide phosphorylation, Kinase-Glo ATP luminescence | inhibition, % at 6 µM | actives 0.1% (n = 65,000);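 active = inhibition above the screen-wide mean inhibition plus 3 SD, cut at about 21% in these data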
The depositor's hits bear a star; x = no result given.

SMILES	JNK3 inh	ROCK2 blocker	PLK1 kinase inh	Plk1 PBD FP	FAK inh	PKA kinase inh
COc1cc(C2NC(=O)NC(C)=C2C(=O)OC2CCCC(C)C2)ccc1O (stereo not given)	36*	-1	-14	-11	0	3
N#CCCC12CCCCC1=Nc1ccccc12 (stereo not given)	19*	4	x	x	x	7
CC1=C(C(=O)OC(C)C)C(c2c(O)ccc3ccccc23)NC(=O)N1 (stereo not given)	-5	0	-12	17	-5	11
CCCSc1nnc(-c2c[nH]c3ccccc23)n1CC	0	-2	60*	1	7	-5
Fc1ccc(CSc2nc3ncc(Br)cc3[nH]2)cc1	x	x	-33	-5	8	x
C/C(=N\NC(=O)c1nn(C)cc1Br)c1cccc(NC(=O)C2CCCC2)c1	x	x	-7	13	-3	x
CC(=O)c1ccc(NC(=O)CSc2nnc(NC(=O)CN3CCOCC3)s2)cc1	x	x	x	x	x	-5
Cc1ccc(C(C(=O)NC(C)(C)C)N(Cc2ccco2)C(=O)CCC(=O)Nc2nccs2)cc1 (stereo not given)	x	x	24	-33	0	x
c1ccc2[nH]c(CSc3ncnc4c3oc3ccccc34)nc2c1	19*	5	-21	-9	-6	12
CCn1ncc(Br)c1C(=O)Nc1ccccc1C(=O)OC	x	x	-9	-2	53*	x
CC(C)COC(=O)c1ccc2c(c1O)C(=O)c1ccccc1C2=O	x	x	3	-18	0	x
CCn1ncc(Br)c1C(=O)Nc1ccc(F)cc1F	3	-2	-7	-11	-3	4
COc1ccc(-c2nc(CS(=O)CC(=O)NC3CCCc4ccccc43)c(C)o2)cc1OC (stereo not given)	1	0	69*	14	3	4
O=C(COc1ccc2ccccc2c1)Nc1ccc(Cc2ccncc2)cc1	x	x	63*	7	11	x
Cc1cc(C)c2c(N)c(C(=O)N3CCCCCC3)sc2n1	-3	1	-10	-9	2	10
CC1(C)Cc2c(C#N)c(N3CCCC3)nc(-c3ccco3)c2CO1	-1	0	51*	-21	-5	-7
Cc1nn(C)cc1CNC(=O)c1cnn2c(C(F)F)cc(C3CC3)nc12	33*	1	-9	-4	1	-3
Cc1ccc(-c2nc(CS(=O)CC(=O)NC3CCC(C)CC3)c(C)o2)cc1 (stereo not given)	-1	-2	65*	14	5	-1
COc1cc(/C=N\n2nnnc2N)ccc1OCc1ccc(F)cc1	1	18*	-13	2	-8	4
CCOC(=O)C1CCN(C(=O)CSCc2nc(-c3ccc(OCC)cc3)oc2C)CC1	5	-2	x	x	x	-1
COc1cccc(C2CC(=O)NC(SC)=C2C#N)c1 (stereo not given)	1	-4	69*	-1	-1	-11
Cc1onc(-c2ccccc2)c1C(=O)N1CCN(C/C=C/c2ccccc2)CC1	1	22*	-12	-16	-1	5
Nc1ccc(CN2CCN(c3ccc4ccccc4n3)CC2)cc1	3	7	x	x	x	11
Cc1cccc(-c2noc(-c3cc4ccccc4oc3=O)n2)c1	x	x	0	-12	-6	x
CC(Oc1ccc(Cl)cc1Cl)C(=O)NCCCN(C)C (stereo not given)	2	0	x	x	x	2
SMILES	JNK3 inh	ROCK2 blocker	PLK1 kinase inh	Plk1 PBD FP	FAK inh	PKA kinase inh
O=C1CC(N(CCc2ccccc2)C(=S)Nc2cc(Cl)ccc2Cl)C(=O)N1c1c(Cl)cccc1Cl (stereo not given)	x	x	-2	-1	-8	x
CC(=O)[C@@H]1[C@@H]2C(=O)N(c3ccc(F)c(Cl)c3)C(=O)[C@@H]2C2c3ccccc3C=CN21 (stereo not given in full)	-1	-7	x	x	x	-2
CC(=O)c1ccc(OCC(O)CN2CCN(c3ccccn3)CC2)cc1 (stereo not given)	0	0	69*	4	-4	3
COc1ccc(COC(=O)NNC(=O)c2ccccc2Cl)cc1	x	x	-1	-7	2	x
CCOc1ccc(N(CC(=O)NCc2cccs2)S(=O)(=O)c2c(C)noc2C)cc1	-8	-1	-1	-14	-2	11
Cc1ccc(-c2nc(N)c3c(-c4ccc(C)cc4)nn(C(C)(C)C)c3n2)cc1	x	x	-16	2	9	x
COCCCNC(=O)CN(c1ccc(OC)cc1)S(=O)(=O)c1ccc(NC(C)=O)cc1	x	x	-3	7	-6	x
COc1cccc(NC(=O)CCCn2c(=O)[nH]c3ccccc3c2=O)c1	19*	2	-13	-2	-5	8
O=C(Nc1c(C(=O)O)oc2ccc(Br)cc12)c1ccccc1	2	5	51*	1	-12	10
O=C1C(C=NCc2cccnc2)=C(O)c2ccccc21	28*	-1	10	10	3	-2
COc1ccc(C2C=C(c3ccc(C)c(C)c3)Nc3ncnn32)c(OC)c1OC (stereo not given)	-6	2	67*	-4	1	3
CCOC(=O)c1cnc2c(C#N)c(C)nn2c1-c1ccccc1	-4	4	64*	10	-5	7
O=C(CN1CCCC1)N1c2ccccc2Sc2ccccc21	-2	-3	7	6	-1	7
O=C(CCn1cnc2ccccc2c1=O)Nc1ccc(S(=O)(=O)N2CCCC2)cc1	27*	-3	-9	4	3	6
CCCC(=O)Nc1nnc(-c2ccc(Cl)s2)o1	-6	-5	64*	7	-1	3
CCC(=O)Nc1ccc(-c2nn3c(C)nnc3s2)cc1	4	12	-2	5	-1	13
c1cc(-c2nc3cc(Oc4ccc5oc(-c6ccncc6)nc5c4)ccc3o2)ccn1	-8	-3	x	x	x	-4
Cc1ccc(S(=O)(=O)C(C)C(=O)c2ccc3c(c2)OCCO3)cc1 (stereo not given)	x	x	-4	1	0	x
COc1cc(-c2nnc(SCc3cccnc3)n2C)cc(OC)c1O	-4	4	-6	0	0	8
COCc1cc(C)nc(SCC(=O)Nc2ccccc2C)c1C#N	5	4	-6	2	-5	1
CC(=O)Nc1ccc(S(=O)(=O)NCc2ccc3c(c2)cc(C)n3C)cc1	-7	0	62*	13	5	-10
Cc1nc(Nc2ncc3c(n2)CCCC3=O)nc2ccccc12	-6	2	x	x	x	-3
COc1ccc(C2c3c(oc4ccc(F)cc4c3=O)C(=O)N2CCN2CCOCC2)cc1OC (stereo not given)	-4	2	x	x	x	7
COc1ccc(-c2cc(C#N)nc(N3CCNCC3)n2)cc1	x	x	55*	2	13	x
Cn1c(CSCc2ccc(Cl)cc2)nnc1SCC(=O)Nc1nccs1	x	x	13	-4	-1	x
Cc1cc(C)n(C(=O)C(C)N2C(=O)c3ccccc3C2=O)n1 (stereo not given)	2	-2	x	x	x	-1
O=C(CN(C1CCCCC1)S(=O)(=O)c1ccc(Cl)cc1)NCc1ccncc1	0	2	-5	-36	-2	-5
COc1ccc(C(C)=O)cc1COC(=O)c1cc(C)oc1C	18*	-5	3	0	-2	1

Screening data deposited in PubChem BioAssay by several laboratories.
